Records with an inconclusive call do not appear. Activity calls are given as the source filed them. Unless noted, calls come from the whole dose curve; as a rule, active = well fitted curve in the direction sought with a large enough effect in the repeat runs; inconclusive = weak or mixed curves; inactive = no such curve, though single readings can be large; an effect the other way counts as inactive or inconclusive.
Assays:
[1] = target: Peroxisome proliferator-activated receptor delta (Homo sapiens) (UniProt Q03181); assay: qHTS assay to identify small molecule agonists of the peroxisome proliferator-activated receptor delta (PPARd) signaling pathway (AID 743212; calls by dose curve)
In short: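 Quantitative high-throughput agonist screen in a HEK293H beta-lactamase reporter line under UAS control. Compounds in DMSO, at 37 C. Fluorescence read after 2 h with FRET substrate at room temperature.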

[2] = qHTS assay to identify small molecule antagonists of the peroxisome proliferator-activated receptor delta (PPARd) signaling pathway - cell viability counter screen (AID 743213); note: nearly all actives have a fitted effect of over 50% in size
In short: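 In this counter screen, HEK293H cells carrying a UAS-beta-lactamase reporter are co-treated with test compounds and 300 nM L165041 (final) for 17 h at 37 C; cell viability is quantified by CellTiter-Glo luminescence.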

[3] = target: Peroxisome proliferator-activated receptor delta (Homo sapiens) (UniProt Q03181); assay: qHTS assay to identify small molecule antagonists of the peroxisome proliferator-activated receptor delta (PPARd) signaling pathway (AID 743215; active = well fitted inhibition curve with a large enough effect in the signal ratio in the repeat runs, not every such curve was filed as active; the % refers to the signal ratio;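 note: cells stimulated with agonist L165041 at 300 nM final during compound exposure; series mostly up to about 62 µM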)
In short: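 Inhibition of L165041-driven (300 nM final) PPARd signaling is scored in HEK293H UAS-bla cells. Exposure lasts 17 h at 37 C; beta-lactamase activity is then read by FRET substrate fluorescence after 2 h at room temperature.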

[4] = target: Bile acid receptor (Homo sapiens) (UniProt Q96RI1); assay: qHTS assay to identify small molecule antagonists of the farnesoid-X-receptor (FXR) signaling pathway (AID 743217; active = well fitted inhibition curve with a large enough effect in the signal ratio in the repeat runs, not every such curve was filed as active; the % refers to the signal ratio)
In short: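 Antagonist mode against 50 uM (final) chenodeoxycholic acid stimulation in FXR-bla HEK 293T cells, 16 h at 37 °C. Inhibition detected as reduced beta-lactamase activity via LiveBLAzer B/G FRET fluorescence after 2 h at room temperature.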

[5] = qHTS assay to identify small molecule agonists of the farnesoid-X-receptor (FXR) signaling pathway - cell viability counter screen (AID 743218); note: nearly all actives have a fitted effect of over 45% in size
In short: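 Cytotoxicity counter-screen run in parallel, same wells: FXR-UAS-bla HEK 293T cells dosed 16 h at 37 C, viability read by CellTiter-Glo luminescence after 30 min at room temperature.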

[6] = target: Bile acid receptor (Homo sapiens) (UniProt Q96RI1); assay: qHTS assay to identify small molecule agonists of the farnesoid-X-receptor (FXR) signaling pathway (AID 743220; active = well fitted activation curve with a large enough effect in the signal ratio in the repeat runs, not every such curve was filed as active; the % refers to the signal ratio)
In short: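 Beta-lactamase reporter under UAS control in GeneBLAzer FXR HEK 293T cells (5000/well) measured with LiveBLAzer FRET substrate after 2 h at room temperature. Compound exposure lasted 16 h at 37C.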

[7] = qHTS assay to identify small molecule antagonists of the farnesoid-X-receptor (FXR) signaling pathway - cell viability counter screen (AID 743221; active = well fitted cell-killing curve with a large enough effect in the repeat runs, not every such curve was filed as active; note: nearly all actives have a fitted effect of over 50% in size)
In short: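 In GeneBLAzer FXR-UAS-bla HEK 293T cells stimulated with 50 uM chenodeoxycholic acid (final), compounds acted for 16 h at 37 C. Viability was assessed afterwards by CellTiter-Glo luminescence.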

[8] = qHTS assay to identify small molecule agonists of the peroxisome proliferator-activated receptor delta (PPARd) signaling pathway - cell viability counter screen (AID 743211); note: nearly all actives have a fitted effect of over 55% in size
In short: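 Luminescent ATP viability assay (CellTiter-Glo, 30 min RT) in UAS-bla HEK293H cells carrying the PPAR delta reporter construct, 3000 cells/well, after a 17 h compound treatment at 37 C.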

[9] = target: Vitamin D3 receptor (Homo sapiens) (UniProt P11473); assay: qHTS assay to identify small molecule agonists of the vitamin D receptor (VDR) signaling pathway (AID 743222; calls by dose curve)
In short: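 Quantitative HTS agonist-mode screen: compounds in DMSO were pin-transferred onto VDR-bla cells and incubated 16 h at 37C, 5% CO2. Reporter activity was detected with LiveBLAzer B/G FRET substrate after 2 h at room temperature.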

[10] = target: Vitamin D3 receptor (Homo sapiens) (UniProt P11473); assay: qHTS assay to identify small molecule antagonists of the vitamin D receptor (VDR) signaling pathway (AID 743223; active = well fitted inhibition curve with a large enough effect in the signal ratio in the repeat runs, not every such curve was filed as active; the % refers to the signal ratio)
In short: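 Agonist 1alpha,25-dihydroxyvitamin D3 (3 nM in well) was added with each compound to VDR-bla cells preincubated 4 h. Cells stood 16 h at 37C, then FRET substrate 2 h at room temperature; fluorescence intensity recorded.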

Measured: Potency

Sequence of Peroxisome proliferator-activated receptor delta (Homo sapiens) (Q03181 whole entry, looked up): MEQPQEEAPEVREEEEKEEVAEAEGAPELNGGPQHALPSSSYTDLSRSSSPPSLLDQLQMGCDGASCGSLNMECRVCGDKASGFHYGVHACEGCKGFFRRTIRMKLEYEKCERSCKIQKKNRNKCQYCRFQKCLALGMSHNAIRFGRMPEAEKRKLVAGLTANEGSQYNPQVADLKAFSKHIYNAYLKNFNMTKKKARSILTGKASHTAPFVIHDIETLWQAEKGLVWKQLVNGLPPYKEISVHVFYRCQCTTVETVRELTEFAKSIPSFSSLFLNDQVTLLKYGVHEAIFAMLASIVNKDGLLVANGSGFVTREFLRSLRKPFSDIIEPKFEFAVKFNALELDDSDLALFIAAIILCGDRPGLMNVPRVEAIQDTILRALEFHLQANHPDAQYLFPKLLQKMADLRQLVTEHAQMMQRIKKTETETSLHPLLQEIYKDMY
Sequence of Vitamin D3 receptor (Homo sapiens) (P11473 whole entry, looked up): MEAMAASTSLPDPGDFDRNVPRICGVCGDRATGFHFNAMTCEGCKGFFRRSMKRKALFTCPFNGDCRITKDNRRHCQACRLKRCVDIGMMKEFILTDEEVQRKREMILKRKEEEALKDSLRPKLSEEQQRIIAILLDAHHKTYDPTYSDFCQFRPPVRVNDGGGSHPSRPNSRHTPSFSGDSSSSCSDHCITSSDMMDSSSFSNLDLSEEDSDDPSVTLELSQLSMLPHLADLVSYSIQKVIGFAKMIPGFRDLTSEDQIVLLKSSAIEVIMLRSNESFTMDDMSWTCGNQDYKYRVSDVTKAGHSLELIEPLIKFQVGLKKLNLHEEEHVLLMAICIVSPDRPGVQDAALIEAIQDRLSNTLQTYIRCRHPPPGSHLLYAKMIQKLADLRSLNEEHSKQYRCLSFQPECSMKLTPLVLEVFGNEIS
Sequence of Bile acid receptor (Homo sapiens) (Q96RI1 whole entry, looked up): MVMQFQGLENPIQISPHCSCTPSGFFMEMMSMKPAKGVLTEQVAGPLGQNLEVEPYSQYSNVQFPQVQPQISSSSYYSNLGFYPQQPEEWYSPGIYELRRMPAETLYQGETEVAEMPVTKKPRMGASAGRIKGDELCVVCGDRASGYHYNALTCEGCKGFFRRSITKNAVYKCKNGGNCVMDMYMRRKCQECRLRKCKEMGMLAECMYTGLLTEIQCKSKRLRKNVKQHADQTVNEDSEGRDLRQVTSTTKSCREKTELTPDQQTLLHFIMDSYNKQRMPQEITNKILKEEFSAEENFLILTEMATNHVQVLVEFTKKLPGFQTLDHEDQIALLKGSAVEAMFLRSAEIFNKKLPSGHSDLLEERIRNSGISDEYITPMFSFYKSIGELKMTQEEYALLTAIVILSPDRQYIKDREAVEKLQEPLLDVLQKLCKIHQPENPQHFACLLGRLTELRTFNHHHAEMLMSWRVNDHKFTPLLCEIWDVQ

N=c1nc(N2CCCCC2)cc(N)n1O
not listed: [8] | [9] | [10]
inactive: all other assays above

CC(C)CCCC(C)N (stereo not given)
inactive: [8] | [5] | [7] | [9]

C=C(C)C(=O)OCCCCCCCC(C)C
inactive: [8] | [2] | [5] | [7] | [9] | [10]

NC(=O)c1cn(Cc2c(F)cccc2F)nn1
not listed: [8] | [10]
inactive: all other assays above

CCN(CC)CCNC(=O)c1cc(S(C)(=O)=O)ccc1OC
inactive: [1] | [2] | [3] | [5] | [7]

Nc1c2c(nc3ccccc13)CCCC2O (stereo not given)
inactive: [1] | [2] | [3] | [5] | [7]

O=C(O)CCCl
inactive: [8] | [5] | [7] | [9]

CC1(C)C(O)C(C)(C)C1O (stereo not given)
inactive: [1] | [2] | [3] | [5] | [7] | [9]

c1ccc([C@H]2CN3CCSC3=N2)cc1
inactive: [1] | [2] | [3] | [5] | [7] | [9]

O=C[C@H](O)[C@@H](O)[C@H](O)[C@H](O)CO
inactive: [8] | [2] | [7]

CC(=O)OCC(=O)[C@@]1(O)CCC2C3CCC4=CC(=O)CC[C@]4(C)C3[C@@H](O)C[C@@]21C (stereo not given in full)
not listed: [8] | [9]
inactive: all other assays above

CC1(C)CO[C@@H](CC(=O)O)CN1
inactive: [1] | [3] | [7] | [9]

NS(=O)(=O)c1cc(C(=O)O)cc(N2CCCC2)c1Oc1ccccc1
inactive: [1] | [2] | [5] | [7] | [9]

O=C(CCCN1CCN(c2ccccn2)CC1)c1ccc(F)cc1
inactive: [1] | [2] | [7] | [9] | [10]

CCOc1ccc(C(=O)OCCN(CC)CC)cc1
inactive: [2] | [4] | [6] | [7] | [9]

O=C1NC(=O)[C@@]2(CCOc3ccc(F)cc32)N1
inactive: [1] | [2] | [7] | [9] | [10]

CC(=O)Nc1ccc(S(N)(=O)=O)cc1
inactive: [1] | [4] | [5] | [6] | [7] | [9]

COc1ccc2c(c1)c(CC(=O)OCC(=O)O)c(C)n2C(=O)c1ccc(Cl)cc1
inactive: [2] | [5] | [7] | [9]

CCCCNC(=O)NCCCC
inactive: [1] | [2] | [3] | [7] | [9] | [10]

C/C=C(\C)C#N
inactive: [1] | [2] | [5] | [7] | [9] | [10]

CC(C)OC(=O)c1ccccc1
inactive: [1] | [2] | [5] | [7] | [9]

Nc1cc(=O)[nH]c(N)n1
inactive: [2] | [4] | [6] | [7] | [9] | [10]

CCCc1cc(C(N)=S)ccn1
inactive: [2] | [7]

CN(C)CCCSc1ccccc1NC(=O)/C=C/c1ccccc1
inactive: [1] | [2] | [3] | [6] | [7]

CN1CCN(c2cc3c(cc2F)c(=O)c(C(=O)O)cn3-c2ccc(F)cc2)CC1
inactive: [2] | [4] | [5] | [6] | [7] | [9]

CCOC(=O)c1c(C)n(C)c2ccc(O)cc12
inactive: [2] | [4] | [5] | [6] | [7] | [9]

O=c1cc(CO)occ1O
inactive: [1] | [2] | [3] | [7] | [9] | [10]

COc1ccccc1OCC(O)CN1CCN(CC(=O)Nc2c(C)cccc2C)CC1 (stereo not given)
inactive: [1] | [2] | [5] | [7] | [9]

CC(C)c1cc2c(cc1S(=O)(=O)O)[C@@]1(C)CCC[C@@](C)(C(=O)O)[C@@H]1CC2
inactive: [1] | [5] | [7] | [9] | [10]

Cc1cccn2c(=O)c(-c3nnn[nH]3)cnc12
inactive: [1] | [2] | [7]

C=CCCCCCCCCC=O
inactive: [2] | [3] | [5] | [7] | [10]

Cc1ccc(=O)n(-c2ccccc2)c1
inactive: [2] | [5] | [7] | [9] | [10]

O=C(O)CCCc1ccccc1
inactive: [2] | [7] | [10]

CCc1cccc2c(CCO)c[nH]c12
inactive: [2] | [3] | [5] | [7] | [9] | [10]

OC1CCCCC1c1ccccc1 (stereo not given)
inactive: [1] | [2] | [3] | [5] | [7] | [10]

CC(C)(CC(=O)O)C(=O)O
inactive: [1] | [2] | [3] | [7] | [10]

CCCCOCCOCCOCc1cc2c(cc1CCC)OCO2
inactive: [2] | [4] | [5] | [6] | [7]

Cc1cc(O)cc2c1O[C@](C)(CCC[C@H](C)CCC[C@H](C)CCCC(C)C)CC2
inactive: [4] | [5] | [6] | [7] | [10]

CCc1ccc(O)c(OC)c1
inactive: [2] | [3] | [4] | [5] | [6] | [7]

Nc1ccc(S(=O)(=O)Nc2ccnn2-c2ccccc2)cc1
inactive: [2] | [4] | [5] | [6] | [7]

NS(=O)(=O)c1ccccc1Cl
inactive: [1] | [2] | [3] | [7] | [9]

O=C(CCCN1CCC(O)(c2cccc(C(F)(F)F)c2)CC1)c1ccc(F)cc1
not listed: [2] | [8]
inactive: all other assays above

CCN(Cc1ccncc1)C(=O)C(CO)c1ccccc1 (stereo not given)
inactive: [2] | [5] | [7]

OC(CCN1CCCCC1)(c1ccccc1)C1CC2C=CC1C2 (stereo not given)
not listed: [2] | [8] | [10]
inactive: all other assays above

CCCCC/C=C\CCC=O
inactive: [2] | [5] | [7] | [10]

N[C@H](C(=O)O)c1ccc(O)cc1
inactive: [1] | [2] | [3] | [7] | [9]
